Screens as filed in PubChem.
This is a sample that favours compounds with a hit; in the whole collection about 3% have one here.
BH1578 lux ind: induces V. cholerae light production without autoinducers | V. cholerae BH1578 lux reporter, luminescence, 6 h | activation, % at 18.7 µM | 350,000 compounds, 0.16% hits | AID 588436; in the data active = activation mostly above about 9.7%, no sharp cut-off
Mtb BioA inh: inhibitors of Mycobacterium tuberculosis BioA enzyme; purified M. tuberculosis BioA enzyme, plate reader; inhibition, % at 9.99 µM; 360,000 compounds, 0.096% hits; in the data active = inhibition above about 40%
GDH-TPI counter-1: inhibits GDH-TPI coupling enzymes, artifact for Mtb FBA screen. AID 588335. inhibition, % at 4.8 µM. GDH-TPI coupled enzyme counterscreen, NADH absorbance. 360,000 compounds, 1.2% hits; in the data active = inhibition above about 30%
FBA Mtb inh: Mtb fructose-bisphosphate aldolase inhibition | P9WQA3 | purified M. tuberculosis FBA, fluorescence read-out | inhibition, % at 1 µM | 360,000 compounds, 2.3% hits | AID 588726
Target sequence (P9WQA3 whole entry, looked up): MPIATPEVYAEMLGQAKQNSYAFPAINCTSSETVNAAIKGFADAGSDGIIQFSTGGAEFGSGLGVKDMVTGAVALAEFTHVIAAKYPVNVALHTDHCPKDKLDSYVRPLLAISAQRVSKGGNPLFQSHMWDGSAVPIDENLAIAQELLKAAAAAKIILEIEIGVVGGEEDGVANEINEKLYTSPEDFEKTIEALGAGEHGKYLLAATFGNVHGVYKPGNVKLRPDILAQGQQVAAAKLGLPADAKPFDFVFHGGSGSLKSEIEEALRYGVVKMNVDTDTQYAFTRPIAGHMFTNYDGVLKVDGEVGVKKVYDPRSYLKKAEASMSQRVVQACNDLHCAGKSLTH
Mtb FBA confirm: confirmation of M. tuberculosis fructose-bisphosphate aldolase inhibitors; inhibition, % at 1 µM; shares compounds with FBA Mtb inh; AID 651616; 5,600 compounds, 78% hits; purified M. tuberculosis FBA, fluorescence read-out
GDH-TPI counter-2: counter-screen for M. tuberculosis FBA inhibitors: GDH-TPI coupled enzyme inhibition; shares compounds with FBA Mtb inh; inhibition, % at 1 µM; 5,600 compounds, 81% hits; AID 652141; GDH-TPI coupled enzyme counterscreen, fluorescence; in the data active = inhibition above about 10%
Numbers stand for hits; n = inactive; x = not tested or not shown; + = active, no number. Rule as the data show it, unless noted: active = inhibition above about 27%; inactive = the rest.

SMILES	BH1578 lux ind	Mtb BioA inh	GDH-TPI counter-1	FBA Mtb inh	Mtb FBA confirm	GDH-TPI counter-2
C[C@H](CO)N1C[C@H](C)[C@@H](CN(C)C(=O)C2CCOCC2)Oc2cc(C3=CCCCC3)ccc2S1(=O)=O	x	n	x	x	x	x
CCn1c(SCC(=O)N2CCCCC2)nc2c(c1=O)SCC2	n	n	n	n	x	x
COCCCNC(=S)Nc1cc2oc3ccccc3c2cc1OC	n	n	n	n	x	x
Cc1ccsc1/C=N\Nc1cn[nH]c(=O)c1Cl	n	x	n	n	x	x
COc1cc(OC)cc(C(=O)N2CCN(C(=O)c3ccc(OC)c(OC)c3)CC2)c1	n	n	n	n	x	x
Cc1c(C)c2ccc(OCC(=O)N3CCC(C(=O)O)CC3)cc2oc1=O	n	n	n	103	n	n
COc1ccc(-c2nc(NC(=O)CSc3nnc(C)s3)ns2)cc1	n	n	n	41	n	n
COc1ccc(S(=O)(=O)N2CCCCN3[C@H](CO)[C@H](c4ccc(C5=CCCC5)cc4)[C@@H]3C2)cc1	x	n	x	x	x	x
Cc1cccc2[nH]c3c(N4CCC5(CC4)OCCO5)ncnc3c12	n	n	31.4	40.7	68.3	51.6
COc1ccc(-c2ccc3c(c2)O[C@H](CN(C)CC2CCOCC2)[C@H](C)CN([C@H](C)CO)S3(=O)=O)cc1	x	n	x	x	x	x
CC1(C)Oc2cc3oc(=O)ccc3c3c2C2C1CCC(C)(O3)C2O (stereo unspecified)	n	n	n	29	154	121
Cc1ccccc1NC(=O)COC(=O)c1ccc2c(c1)OCCO2	n	n	n	n	x	x
CCOC(=O)Cc1cc(=O)n2[nH]c(C)c(-c3ccc(OC)cc3)c2n1	n	n	n	n	x	x
COCCn1cc(C(=O)N2CCC3(CC2)OCCO3)c2c3ccccc3n(C)c2c1=O	n	n	n	37	144	120
CCNC(=O)C[C@H]1CC[C@H]2[C@@H](COC[C@@H](O)CN2C(=O)Nc2ccc3c(c2)OCO3)O1	x	n	x	x	x	x
Cc1ccc2oc(-c3ccc(NC(=O)CC(C)C)cc3)nc2c1	n	n	n	30	39	36
CSCCC(NC(=O)c1ccccc1)C(=O)O (stereo unspecified)	n	x	n	42	x	+
O=c1c(-c2ccccc2)coc2c(CN3CCCCC3)c(O)ccc12	n	n	36.4	105.8	89.6	87.7
COc1ccccc1S(=O)(=O)N1CC[C@H]2[C@H](CO)Nc3ccc(-c4cccc(C#N)c4)cc3[C@H]21	x	n	x	x	x	x
C[C@H]1CN([C@@H](C)CO)S(=O)(=O)c2ccc(-c3cccnc3)cc2O[C@@H]1CN(C)C(=O)CN(C)C	x	n	x	x	x	x
CCCCc1cc(=O)oc2cc(C)cc(OCC(=O)NCc3cccnc3)c12	n	n	n	46	n	13
COc1ccc(C2C3=C(CC(C)(C)CC3=O)Nc3nc(C)nn32)cc1OC (stereo unspecified)	n	n	n	35.6	+	+
CCN1CCCC1CNC(=O)c1cc2ccc(OC)cc2[nH]1 (stereo unspecified)	n	x	n	n	x	x
O=C(C[C@@H]1C=C[C@@H](NC(=O)C2CCC2)[C@@H](CO)O1)Nc1nccs1	x	n	x	x	x	x
CCCCn1nc2cc(C(=O)NC3CCc4ccccc43)ccc2c1OCC (stereo unspecified)	n	n	n	53	+	+
SMILES	BH1578 lux ind	Mtb BioA inh	GDH-TPI counter-1	FBA Mtb inh	Mtb FBA confirm	GDH-TPI counter-2
Cc1ccc(-n2nc3ccc(N)cc3n2)cc1	n	n	n	64	39	23
CCc1cc(=O)oc2cc(C)cc(OCC(=O)NCc3cccnc3)c12	n	n	n	72	+	+
N#Cc1nc(-c2ccco2)oc1NCc1ccc(F)cc1	n	n	n	40	103	84
COc1ccc(C2CC(c3ccccc3)=NN2C(=O)COC(=O)c2cccc(S(=O)(=O)N(C)C)c2)cc1 (stereo unspecified)	n	x	n	n	x	x
COc1ccccc1NC1=C(C)C(=O)CC1	n	n	n	n	x	x
COc1cc(C2c3c([nH]c(=O)[nH]c3=O)Nc3ccc4ccccc4c32)cc(OC)c1OC (stereo unspecified)	n	x	n	34	90	75
c1ccc(CCCc2nc(-c3cccnc3)no2)cc1	n	n	n	77	52	37
